EP2 modulator = modulators of human EP2 prostaglandin E2 receptor. P43116. EP2-expressing cells, cAMP HTRF FRET, PGE2 co-stimulation. induction, % at 25 µM. hit rate 0.83% among 260,000. AID 940;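 active = compounds whose cAMP rise, as percent of the full-agonist control response, exceeds 60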;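 also: rat C6 glioma line stably carrying human EP2 under a CMV promoter; the protocol text gives 20 µM as final concentration; 100% = response of wells given 1 µM PGE2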
Hck-Nef inh = human Hck-Nef kinase inhibition; inhibition, % at 20 µM; hit rate 0.68% among 220,000; P08631; AID 463187; Recombinant Hck-YEEI plus Nef, Z-Lyte FRET kinase assay;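 active = Hck-Nef kinase inhibition above about 50%, limit read from the data; inactive = inhibition below that limit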;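 also: 0% = DMSO with Hck plus Nef and 100% = Hck alone without Nef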
Target sequence (P08631 whole entry, looked up): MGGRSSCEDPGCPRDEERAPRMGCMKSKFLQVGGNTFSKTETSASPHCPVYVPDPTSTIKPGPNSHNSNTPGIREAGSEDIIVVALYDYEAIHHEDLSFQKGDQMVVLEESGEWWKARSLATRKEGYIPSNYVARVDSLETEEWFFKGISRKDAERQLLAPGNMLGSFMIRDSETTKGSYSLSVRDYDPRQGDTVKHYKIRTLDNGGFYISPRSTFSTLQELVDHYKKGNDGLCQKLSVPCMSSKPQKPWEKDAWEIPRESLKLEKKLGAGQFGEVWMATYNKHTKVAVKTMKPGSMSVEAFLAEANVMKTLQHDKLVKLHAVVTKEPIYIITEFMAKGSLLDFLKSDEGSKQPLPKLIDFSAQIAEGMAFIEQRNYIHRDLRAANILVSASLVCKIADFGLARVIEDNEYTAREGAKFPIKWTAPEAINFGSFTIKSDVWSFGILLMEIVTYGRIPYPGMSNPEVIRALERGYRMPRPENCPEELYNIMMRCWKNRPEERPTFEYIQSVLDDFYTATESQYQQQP
p97 ATPase inh = inhibitors of human p97 ATPase. P55072. recombinant p97 ATPase, Kinase-Glo ATP luminescence, 3 h. inhibition, % at 8 µM. hit rate 0.42% among 220,000. AID 1481; in the data active = inhibition above about 15%;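 also: 0% = DMSO vehicle and 100% = wells lacking enzyme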
Arbovirus inh = antivirals against arbovirus infection. hit rate 0.37% among 200,000. arbovirus infection cell-based antiviral screen. inhibition, % at 10 µM; in the data active = inhibition above about 30%
PGE2 EP2 inh = blocks the human prostaglandin E2 receptor EP2; AID 1422; C6 glioma cells expressing human EP2, cAMP TR-FRET; cells stimulated with saturating PGE2; hit rate 0.52% among 260,000; P43116; inhibition, % at 25 µM;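 active = percent inhibition above 40 after rounding to a whole number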;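 also: rat C6 glioma host cells with rolipram phosphodiesterase inhibitor present; the protocol text gives 20 µM as final concentration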
EP2 cAMP induct = EP2 receptor cAMP induction, counter-screens negative. shares compounds with EP2 modulator. C6 glioma EP2 cells, cAMP HTRF induction; plus low (about EC15) PGE2 agonist. calls only at 20 µM (by protocol). hit rate 47% among 1,300;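 active = cAMP induction above 50% in the main assay while under 30% in all four parallel counter assays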;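 also: rat C6 glioma cells stably expressing human EP2 receptor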
Starred values were filed as active, the others as inactive; i = inactive; / = no result shown; + = active, no number. In the library only some 2.4% were active in any assay of this set; here they are far more common.

SMILES	EP2 modulator	Hck-Nef inh	p97 ATPase inh	Arbovirus inh	PGE2 EP2 inh	EP2 cAMP induct
C=CCOc1ccccc1CNc1cccc(F)c1	72*	4	0	-6	10	i
CC(=O)N1Cc2ccccc2C(C)CC12CCCCC2 (stereo unspecified)	66*	3	0	5	11	+
O=C(Nc1nc(-c2cccs2)cs1)c1ccc(Cl)cc1	8	0	7	8	4	/
O=c1c2c(n3cnnc3n1-c1ccccc1)-c1ccccc1CC21CCCC1	20	4	-1	5	7	/
Cc1oncc1-c1csc(-c2ccccc2Cl)n1	69*	0	0	0	7	+
O=C(CSc1nc(CCC2CCCC2)nc2ccccc12)N1CCCC1	43	/	/	/	11	/
CN(C)c1ccc(N=Cc2nc(-c3ccccc3)oc2OC(=O)c2cccc(Cl)c2)cc1	35	1	-5	-3	10	/
CCSc1nc2ccccc2n1Cc1ccccc1F	72*	3	-7	-3	10	+
CN(C)/N=C/c1c(O)ccc2ccccc12	-47	7	0	0	14	/
CCC(c1nnnn1C1CCCC1)N(Cc1cc2ccc(C)cc2[nH]c1=O)C1CCCCC1 (stereo unspecified)	41	/	/	/	11	/
Cc1cccc(CCNC(=O)C2CCN(c3nc4ccccc4n3C)CC2)c1	-39	/	/	/	7	/
Cc1cccc(C(=O)N(CCO)Cc2cc3cc4c(cc3[nH]c2=O)OCCO4)c1	-17	/	/	/	12	/
Cc1ccc(-c2csc(N(CC3CCCO3)C(=O)c3ccco3)n2)cc1 (stereo unspecified)	72*	2	-1	6	14	+
O=C(N1CCC(c2ccncc2)CC1)C1(c2cccc(F)c2)CCCC1	-5	/	/	/	/	/
Cc1cccc(C)c1N1CCN(c2ccc3nnc(C(F)(F)F)n3n2)CC1	70*	-10	0	-46	4	+
CCCc1nnc(NC(=O)c2ccc(Br)cc2)s1	-8	/	/	/	13	/
Fc1ccc(Sc2nc(-c3ccccc3)nnc2C(F)(F)F)cc1	65*	1	-3	-44	9	i
O=C(O)NCc1ccccc1 (tested in a mixture with another compound)	68*	/	/	/	8	+
Clc1ccc(-c2nn3c(-c4ccccc4)nnc3s2)cc1	73*	2	2	-4	5	+
CCCc1cc(-c2nc(N)ncc2-c2csc(C)n2)c(O)cc1OC	-52	43	3	-19	5	/
c1ccc(-c2nnc3sc(-c4ccncc4)nn23)cc1	6	6	-5	-1	4	/
C#CCOc1ccc(/C=C2\C(=O)NC(=O)N(c3ccc(OC)cc3)C2=O)cc1OCC	-103	/	/	/	17	/
O=C1C(c2ccncc2)=C(O)c2ccccc21	-11	2	0	2	9	/
COc1ccc(CN(Cc2ccncc2)Cc2cnn(Cc3ccccc3)c2C)cc1	40	/	/	/	3	/
Cc1cccc(NC(=O)CSc2ncnc3c2oc2ccccc23)c1	71*	2	-4	-16	15	i
SMILES	EP2 modulator	Hck-Nef inh	p97 ATPase inh	Arbovirus inh	PGE2 EP2 inh	EP2 cAMP induct
C/C(=N\O)C(=O)OC1CC(C)CCC1C(C)C (stereo unspecified)	59	2	5	6	1	+
Cc1ccnc(NS(=O)(=O)c2ccc(NC(=O)c3cc(Cl)ccc3Cl)cc2)n1	-45	/	/	/	10	/
CCn1cc(CNC(=O)CSc2nc(-c3ccc(OC)c(OC)c3)cc(C(F)(F)F)n2)cn1	-40	/	/	/	19	/
COc1ccc(-n2c(-c3ccccc3)nnc2-c2ccc(Cl)cc2)cc1	69*	3	4	-7	9	+
Cc1sc(NC(=O)c2ccccc2F)c(CN2CCCCC2C)c1C (stereo unspecified)	79*	3	-2	4	10	+
O=C(NCCCCl)c1c(O)c2ccccc2[nH]c1=O	-52	/	/	/	14	/
CC(C)c1cc(=O)oc2c3c4c(cc12)CCCN4CCC3	54	52*	3	-2	3	+
Oc1ccc(-c2nc3cnccn3c2NCCc2ccccc2)c(O)c1	-33	/	/	/	/	/
CCOC(=O)C1CCCN(C(=O)c2ccc(C)cc2O)C1 (stereo unspecified)	66*	2	2	4	5	i
COc1ccc(C)cc1NC(=O)C1CC(=O)OC12CCCCC2 (stereo unspecified)	65*	-2	-6	-2	10	i
FC(F)(F)c1cccc(/C=N/NC(=S)NC2CCCCC2)c1	80*	22	8	7	4	+
N#CC1=C(N)S[C@H](C(=O)C23CC4CC(CC(C4)C2)C3)[C@H]1c1ccncc1	66*	-1	-8	13	11	i
Cc1ccc2c(c1)nnn2C1CCN(CC(=O)Nc2ccc(F)c(Cl)c2)CC1	-50	/	/	/	15	/
COc1ccc(Oc2cc(C(F)(F)F)nc(N(C)C)n2)cc1	65*	-12	1	-9	7	i
COC(=O)COc1ccc(C2C(C#N)=C(N)Oc3n[nH]c(C)c32)cc1 (stereo unspecified)	-32	/	/	/	10	/
Cc1noc(C)c1CSc1ncnc2sc3c(c12)CCCCC3	56	6	4	-6	9	+
CCOc1cc(CCC(=O)N2CCc3c([nH]c4ccc(Cl)cc34)C2)on1	-73	/	/	/	8	/
C=CCSc1nc2c(c(=O)[nH]c(=O)n2C)n1C/C=C/C	21	/	/	/	8	/
O=C(O)C1=CC(=C(c2ccc(O)c(C(=O)O)c2)c2ccc(O)c(C(=O)O)c2)C=CC1=O	26	/	/	/	11	/
CCOc1ccc(N(Cc2ccc(OC)cc2)C(=O)c2ccco2)cc1	65*	13	-1	-10	7	i
CC(C(=O)NC1CCCC1)N(C(=O)c1snc(C(N)=O)c1N)c1cccc(F)c1 (stereo unspecified)	-111	/	/	/	16	/
CC(C)(C)C1=NN(CC(=O)NCc2ccccn2)C(=O)c2cc3sccc3n2C1	13	/	/	/	6	/
COC(=O)c1ccccc1NC(=S)NC(=O)c1ccc2ccccc2c1	-31	22	6	11	6	/
CCCc1cc(C(=O)N2CCN(S(=O)(=O)c3ccc(F)c(F)c3)CC2)n[nH]1	-31	/	/	/	7	/
CSc1nc(-c2ccc(Cl)cc2)nn1S(=O)(=O)c1ccccc1	85*	15	3	0	13	+
Cc1ccccc1S(=O)(=O)c1c(C)cc(C)n(C(C)C)c1=O	71*	-2	-3	8	3	+

High-throughput results deposited in PubChem by several laboratories.
